Results on nine compounds are retold here after paper PMC5540273 (PLoS ONE, 2017).

Assay [1] concerns T1, RSK1(Kin.Dom.2-C-terminal).
T1 construct: gene RPS6KA1

Assay [2] relates to T2, RSK2(Kin.Dom.1-N-terminal).
T2 construct: gene RPS6KA3

Assay [3] has as its system T3, RSK2(Kin.Dom.2-C-terminal).
T3 construct: gene RPS6KA3

Assay [4] concerns T4, RSK3(Kin.Dom.2-C-terminal).
T4 construct: gene RPS6KA2

SMILES strings stand for the structures.
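Also: kd values determined as follow-up on hits from a single-replicate KINOMEscan panel screen.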

On to `C[C@@H]1CC[C@H](C(=O)NC2CCCCC2)CN1c1cc(-c2ccc3c(N)n[nH]c3c2)nc(N)n1` [GSK2291363], for which the figures for the Kd with ROCK1 and with ROCK2 were 0.21 µM and 0.15 µM, respectively.
With `CCc1nc(-c2cccc(C)c2)c(-c2ccncc2)s1`, binding in assay [1] was characterised by a dissociation constant (Kd) of 0.25 µM.
Regarding `COc1cc(Nc2ccnc3ccc(C(F)(F)F)cc23)cc(OC)c1OC` [GW577382], the Kd (usually the free concentration of one partner at which half of the binding sites on the other are occupied at equilibrium, for simple one-to-one binding) in assay [2] was greater than 10 µM.
Take `O=C(Nc1ccc2c(c1)OCO2)NC1CCN(c2ccnc(NCc3ccc(F)cc3)n2)CC1` [GSK1379859]: the Kd in assay [3] was greater than 10 µM.
The same measure, in the same setting: the value for `Nc1nc(-c2ccccc2F)c(-c2ccnc3ccccc23)s1` [GW560459] was 0.79 µM.
`CC(C)(C)c1ccc(C(=O)Nc2cn3cc(-c4ccccc4)ccc3n2)cc1` yielded a Kd in assay [4] greater than 10 µM.
For `Cl.NS(=O)(=O)c1cccc(Nc2cc(-c3ccc(F)cc3)n[nH]2)c1` [GW824645], the Kd in the assay with SGK2 was greater than 10 µM.
The compound `COc1cc2ncn(-c3cc(OCc4ccncc4Br)c(C(N)=O)s3)c2cc1OC` [GW854278] had a Kd with SLK of 0.68 µM. That is a sub-micromolar value.
For `COc1ccc(CNC(=O)NC2CCN(c3ccnc(Nc4ccc(F)cc4)n3)C2)cc1` (stereo not shown) [GSK1379706], in the assay on SRPK2, the Kd is greater than 10 µM.
